hgDAF12 agonist = H. glycines DAF-12 receptor agonists, primary screen, cell-based, luminescence, HEK293, GAL4 fusion, UAS-luciferase | Nuclear hormone receptor DAF-12 (Heterodera glycines), GAL4 fusion | HEK293 GAL4-hgDAF12 UAS-luciferase reporter, agonist luminescence; normalized to butyrate control | activation, % at 6.8 µM | 370,000 tested, 1.8% active;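 active means activation above a cutoff set at the mean of all screened compounds plus 3 SD, cut at about 10% in these data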;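 further: 0% = DMSO wells and 100% = sodium butyrate wells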
FXN GAA850 act = FXN promoter activators, primary screen, cell-based, luciferase luminescence, HEK293 lucGAA850. HEK293 lucGAA850 FXN promoter luciferase reporter, 24 h; percent of 10 µM SAHA response. activation, % at 6 µM. 360,000 tested, 0.56% active. AID 540364, 2011;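 active means activation above the average of all compounds screened plus 3 SD, cutoff fixed separately per campaign, cut at about 7.5% in these data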;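 further: 0% = DMSO wells and 100% = 10 µM SAHA wells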
ssDAF-12 act = S. stercoralis DAF-12 nuclear receptor activators, primary screen, cell-based, luminescence, HEK293, GRIP1 co-expression, lit1-tk-luc | Nuclear hormone receptor DAF-12 (Strongyloides stercoralis) | HEK293 ssDAF-12/GRIP1 lit1-tk-luc reporter; % of 3 µM dafachronic acid response | activation, % at 6.8 µM | 370,000 tested, 1% active | AID 652126, 2013;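 active means activation above the mean over all tested compounds plus 3 SD, cut at about 0.9% in these data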;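 further: 0% = DMSO-only wells and 100% = 3 µM delta7-dafachronic acid wells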
hcDAF-12 act = H. contortus DAF-12 nuclear receptor activators, primary screen, cell-based, luminescence, HEK293, lit1-tk-luc reporter. HEK293 hcDAF-12 lit1-tk-luc reporter; 0% DMSO, 100% Δ7-dafachronic acid. activation, % at 6.8 µM. 370,000 tested, 1.4% active. AID 652067, 2013;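 active means activation above the mean of all tested compounds plus 3 SD, cut at about 5.5% in these data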;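 further: 100% = response to 3 µM Δ7-dafachronic acid high control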
DAX1 inh-1 = DAX1 (NR0B1) inhibitors on StAR promoter, primary screen, cell-based, luminescence, SF-1 (NR5A1), full-length DAX-1; HEK293T StAR-luciferase reporter, SF-1/DAX-1 repression relief; inhibition, % at 6.8 µM; 370,000 tested, 1.1% active;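 active means inhibition above the mean over all tested compounds plus 3 SD, cut at about 3.6% in these data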;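 further: 0% = DAX-1 cells with DMSO and 100% = cells lacking DAX-1 with DMSO; higher inhibition means more luminescence from relief of DAX-1 repression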
DAX1 inh-2 = DAX1 (NR0B1) inhibitors, primary screen, cell-based, HEK293, Gal4-DAX1, luciferase luminescence; Nuclear receptor subfamily 0 group B member 1 (Homo sapiens), P51843; HEK293 Gal4-DAX1 luciferase reporter; inhibition, % at 6.75 µM; 340,000 tested, 0.99% active;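 active means inhibition above the mean over all tested compounds plus 3 SD, cut at about 4.2% in these data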;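 further: 0% = DAX1-transfected cells with DMSO and 100% = empty-vector control cells with DMSO; inhibition shows as a rise in luminescence from relieved DAX1 repression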
Target sequence (P51843 207-470 limits assumed): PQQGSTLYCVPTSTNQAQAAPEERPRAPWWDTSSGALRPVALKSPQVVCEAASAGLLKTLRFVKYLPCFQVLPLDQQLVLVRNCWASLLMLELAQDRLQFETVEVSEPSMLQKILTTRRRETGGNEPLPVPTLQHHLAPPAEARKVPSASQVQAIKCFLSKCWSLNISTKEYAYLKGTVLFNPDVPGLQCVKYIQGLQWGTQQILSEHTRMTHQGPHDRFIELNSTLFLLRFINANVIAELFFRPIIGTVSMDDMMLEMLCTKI
Active calls of the source: *; x = not tested or not shown. The list is not random: actives were taken first. Their share in the collection is about 4.5%.

SMILES	hgDAF12 agonist	FXN GAA850 act	ssDAF-12 act	hcDAF-12 act	DAX1 inh-1	DAX1 inh-2
Cc1cccc2cc(CN(Cc3ccccc3)C(=S)NCCCN(C)C)c(=O)[nH]c12	3.0	1.1	-0.9	-0.5	1.9	5.4*
Fc1ccc(COc2ccc(C(=S)N3CCCC3)cc2)cc1	6.0	4.6	-0.5	0.7	1.6	4.3*
CCCCC(=O)N1CCC(NS(=O)(=O)c2ccc3c(c2)CCN3C(C)=O)CC1	-1.7	x	-1.7	-1.4	-1.7	x
CC(C)(C)/C(O)=C/c1nc2ccccc2[nH]c1=O	-1.6	1.7	-1.2	1.0	-0.4	-1.6
CCc1ccc2nc(NC(=O)Cn3cnc4ccccc4c3=O)sc2c1	4.7	3.9	1.2*	2.7	0.7	2.5
CCc1cc2c(Nc3ccc(O)cc3)nc(C)nc2s1	-4.0	1.2	-1.1	1.1	-0.8	-0.9
CC(C)C[C@@H](CN1CCC[C@@H]1CN1C(=O)C(=O)NC[C@@H]1Cc1ccccc1)N1C[C@H](Cc2ccccc2)N(CC2CCCCC2)C(=O)C1=O	-0.7	x	-0.7	-0.8	0.3	x
CN1CCCN(C(=O)C2CCN(c3ncnc4c3sc3cccc(F)c34)CC2)CC1	3.6	x	-0.3	1.1	-0.7	x
Cc1ccc(NC(=O)c2cc(-c3ccco3)on2)cc1C	12.5*	5.8	-0.2	1.7	-0.2	2.4
C=CCc1c(C)nc(N2CCSCC2)[nH]c1=O	1.0	0.0	-1.3	0.3	0.1	4.3*
CN1OC[C@@H]2CN(C(=O)C3CCCCC3)[C@H](c3ccc(N4CCCCC4)cc3)C[C@@H]21	-4.8	x	-0.5	-0.3	0.1	x
CCOc1ccc(OCC)c(NC(=O)CCSCCc2ccccn2)c1	-0.4	2.0	-1.4	0.0	-0.4	4.3*
O=C(Nc1cc(S(=O)(=O)N2CCOCC2)ccc1N1CCOCC1)c1cn2ccccc2n1	-3.4	2.7	-1.5	-1.1	0.0	0.4
O=C(CSc1nc2ccccc2o1)NCc1n[nH]c(=O)c2ccccc12	6.0	1.2	0.1	6.2*	0.5	1.6
CCC(C)N(C(=O)CSc1nnc(C)n1C)C1CCS(=O)(=O)C1 (stereo unspecified)	3.1	0.5	-0.7	-0.2	1.1	0.5
O=C1NCC(CN(c2ccccc2)c2ccccc2)O1 (stereo unspecified)	-0.7	-0.8	-1.0	-1.8	-0.8	6.7*
O=C(Nc1nc2ccccc2[nH]1)C12CC3CC(CC(C3)C1)C2	8.7	4.5	0.3	5.8*	1.5	0.8
O=C1c2ccccc2-c2nnc(-c3ccc(O)cc3)cc21	11.1*	1.8	-0.3	5.9*	2.8	-0.6
O=C(CCc1ccccc1)Nc1cc2c(cc1Cl)OCCO2	10.3	3.8	1.2*	2.5	3.9*	1.3
Cc1cc(C(=O)NNC(C)Cc2ccccc2)no1 (stereo unspecified)	5.1	3.2	-0.6	-1.5	0.5	4.3*
O=C(O)c1cccnc1SC1CC(=O)N(c2ccccc2)C1=O (stereo unspecified)	-0.1	-1.1	-0.7	-0.3	0.0	0.7
COc1cc(NC(=O)C/C(C)=N/NC(=O)c2ccccn2)c(OC)cc1Cl	13.1*	4.1	0.3	4.0	1.5	0.7
COC(=O)c1ccc2nc(-c3ccc(C)cc3)c(CC3CCCCC3)n2c1	5.8	x	1.8*	4.5	3.9*	x
CC(C)c1c(C(=O)N/N=C/c2ccco2)nnn1-c1nonc1N	-0.7	-0.1	-1.2	-1.4	-0.1	0.7
Nc1nc(N)c(N=O)c(OCC2CCCCC2)n1	12.1*	-3.5	-0.4	0.5	2.9	1.8
SMILES	hgDAF12 agonist	FXN GAA850 act	ssDAF-12 act	hcDAF-12 act	DAX1 inh-1	DAX1 inh-2
O=C(Cc1ccc(Cl)cc1)Nc1ccccc1C(=O)Nc1ccc(C(=O)O)cc1	3.1	1.4	-2.2	-1.1	0.9	2.4
CC(=O)c1ccc(NS(=O)(=O)c2cccc(C)c2)cc1	11.9*	3.4	-1.3	1.4	0.5	2.7
COC(=O)[C@@]12CCCCC3=C1N(CCC3)C(=O)[C@H]2CC(=O)NCc1ccccc1	1.1	x	-0.4	-3.3	-0.9	x
Cc1ccc(-c2nc(C3CCCN(S(=O)(=O)c4ccc(C)c(C)c4)C3)no2)cc1 (stereo unspecified)	7.1	x	1.0*	0.9	3.2	x
S=C(NCCc1ccccc1)Nc1ccc(Cl)cc1	10.8*	1.1	-0.3	0.7	0.7	0.5
CCCCNC(=O)c1cccc(NC(=O)C(=O)c2ccccc2NC(C)=O)c1	-0.9	0.6	-1.0	-2.1	-0.1	0.3
COCCCNC(=O)CN(c1cc([N+](=O)[O-])ccc1OC)S(C)(=O)=O	-0.6	0.1	-1.0	-2.2	0.4	-0.3
O=[N+]([O-])c1cccc(CSc2nnc3ccccn23)c1	-1.4	-1.1	-0.9	-2.4	0.5	3.7
Cc1ccccc1OCC(=O)Nc1ccc2c(c1)OCCO2	12.8*	0.3	-0.7	0.9	2.8	8.2*
Clc1ccc(Cn2cnc3ccccc32)cc1	-3.4	1.6	-2.1	-2.8	-2.9	-0.7
C/C=C/C(=O)N1CCC(C(=O)NC2CCCc3ccccc32)CC1 (stereo unspecified)	0.8	x	-0.9	-1.0	0.2	x
CNS(=O)(=O)/C=C/c1ccccc1CCNC(=O)OC(C)(C)C	1.8	x	-0.8	-2.0	-2.3	x
O=C(Cc1ccccc1)NC1CCCCN(Cc2cccc(Cl)c2)C1=O (stereo unspecified)	3.0	x	-1.9	-2.4	0.8	x
O=C(CCCN1C(=O)c2ccccc2C1=O)Nc1nc2ccccc2[nH]1	6.5	-0.1	-0.1	2.6	0.7	4.8*
Cc1cc(Nc2ccc(F)cc2F)n2nc(C)nc2n1	1.6	-0.9	-0.5	4.0	1.3	4.9*
O=C(Nc1ccc(S(=O)(=O)Nc2nccs2)cc1)c1ccc(=O)[nH]c1	1.0	1.8	-1.0	-0.3	0.2	1.9
Cc1coc2cc3oc(=O)c(CCC(=O)NCC(=O)O)c(C)c3cc12	0.5	0.0	-0.8	0.2	0.0	6.1*

Screens deposited in PubChem by The Scripps Research Institute Molecular Screening Center.
